In PubChem BioAssay (NCI):
About 83,000 compounds went through this panel and 20% of them were active in at least one assay; those are over-represented in the sample as a whole.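 How to read the values: 0–100, growth inhibition (40 = 60% inhibited); 0, no net growth; -100 to 0, cell death (-40 = 40% of starting cells died; -100 = all dead).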 Calls of active or inactive are those of the source. The calls were made as follows: active = growth percent below 10; inactive = the rest.

system: MDA-MB-468 breast; assay: NCI-60 one-dose screen, 48 h (100 = growth as untreated, 0 = no growth, -100 = all killed); settings: 10 µM unless noted

| SMILES | growth |
| --- | --- |
| C=C(C)[C@@H]1CC[C@]2(C(=O)OC)CC[C@]3(C)[C@H](CC[C@@H]4[C@@](C)(CCc5nn[nH]n5)[C@H](C(=C)C)CC[C@]43C)[C@@H]12 | -7.51% [100 µM] (active) |
| CCc1nn(Cc2ccccc2)c2nc(C)c(CCc3ccccc3)c(Cl)c12 | 88.3% (inactive) |
| CCN(CC)CCNC(Cc1ccccc1)c1ccc(OCc2ccccc2)cc1 (stereo not given) | 66.4% (inactive) |
| Oc1ccc(/C=N/Nc2nnc(N/N=C/c3ccc(O)cc3O)c3ccccc23)c(O)c1 | -47.3% (active) |
| CNC(=O)c1cc(Oc2ccc3nc(NC(=O)Nc4ccc(Cl)c(Cl)c4)sc3c2)ccn1 | 68.3% (inactive) |
| Cn1ccc(=O)nc1 | 71.1% (inactive) |
| COc1ccc(/C=C/c2nc(-c3n[nH]c(=O)n3-c3ccccc3)c3ccccc3n2)cc1 | 100% (inactive) |
| Cc1ccc(-c2nc3nc(-c4ccc(F)cc4)nc(N4CCCNCC4)c3o2)cc1 | -75.5% (active) |
| Nc1ccc2c(c1)C(=O)C(=O)c1c-2nc2ccccn12 | -38.2% (active) |
| C#Cc1ccccc1NC(=O)c1sc2nc3c(cc2c1N)CCCCC3 | 119% (inactive) |
| CC(C)=C(NC(=O)c1ccccc1)C(=O)O | 88.5% (inactive) |
| CCn1c(CN2CCN(Cc3ccccc3)CC2)nc2cc(NC(=O)c3cccs3)ccc21 | -86.6% (active) |
| O=C1Nc2ccc(Cl)cc2/C1=C/c1ccc(OCc2ccc(F)cc2)cc1 | 97.3% (inactive) |
| O=S(=O)(O)c1ccc(Cl)cc1 | 105% (inactive) |
| Cn1c(C#N)ccc1-c1ccc(F)c(NC(=O)c2ccc(F)cc2)c1 | 35.6% (inactive) |
| CSCC[C@@H]1C(=O)N(C)[C@H](C(C)(C)C)N1C(=O)c1ccccc1 | 105% (inactive) |
| CC(C)c1cccc(C#N)c1 | 99.4% (inactive) |
| Nc1cc(F)ccc1NC(=O)c1ccc(NC(=O)C/C=C/c2cccnc2)cc1 | 40.1% (inactive) |
| O=C1COCCN1c1ccc(NCc2cn(Cc3cccc4ccccc34)c3ccccc23)cc1 | -24.8% (active) |
| O=C(Nc1ccccc1)c1sc(-c2cccc(C(F)(F)F)c2)cc1O | 92.3% (inactive) |

| SMILES | growth |
| --- | --- |
| O=C(NC1CCCC1)c1ccc(N2CCC(NCc3cccc(C(F)(F)F)c3)CC2)cc1 | 77.7% (inactive) |
| COc1ccc(-c2nnc(-c3c(-c4ccccc4)nc4ncccn34)o2)cc1OC | 99.1% (inactive) |
| Oc1c(Cl)cc(Cl)c2ccc(Cn3cc(-c4cc(F)cc(F)c4)nn3)nc12 | 38.2% (inactive) |
| CCOC(=O)C1C(=O)C=C(c2ccc(OC)cc2)CC1c1sc(N(C)Cc2ccccc2)nc1Cl (stereo not given) | 58.3% (inactive) |
| COC12CC(=O)C(C(C)=O)=C(O)C1(C)c1c(O)c(C)c(O)c(C(C)=O)c1O2 (stereo not given) | 68.9% (inactive) |
| N#C/C(=C\c1ccc2ccccc2c1)c1cc2ccccc2[nH]1 | 30.5% (inactive) |
| Cc1cc2cc3cc(C)c(N(C)C)cc3[n+](C)c2cc1N(C)C | 27.1% (inactive) |
| CCOC(=O)CC1CSC(N/N=C/c2ccc(F)c(Br)c2)=N1 (stereo not given) | 116% (inactive) |
| O=C(NC(=S)Nc1ccc(-c2nc3ccccc3[nH]2)cc1)c1ccc2ccccc2c1 | 13.6% (inactive) |
| CN(C)c1ccc2cc(-c3ccccc3F)c(N)nc2c1 | 25.6% (inactive) |
| Cc1ccc(N)cc1[N+](=O)[O-] | 115% (inactive) |
| O=C(Cc1ccccc1)Nc1nc(O)c(/C=C2\C(=O)C=Cc3ccccc32)s1 | 95.9% (inactive) |
| CCNC(=NCCCN(C)C)N/C(N)=N/c1nc2ccccc2s1 | 94.3% (inactive) |
| C[n+]1c2ccccc2c(Nc2ccc(NS(=O)(=O)CCCCN=C(N)N)cc2)c2ccc(N)cc21 | 39% (inactive) |
| CS(=O)(=O)c1ccc(NC(=O)c2ccccc2)nc1 | 105% (inactive) |
| CCOC(=O)c1c2c(n3ccc(NC(=O)CCN4CCCC4)cc13)C(=O)c1ncccc1C2=O | -82% (active) |
| C=C1C[C@@]2(C)C(CC[C@]3(C)C2CC=C2C4CC(C)(C)C[C@@H](OC(=O)/C(C)=C\C)[C@]4(C(=O)O)CC[C@]23C)C(C)(C)C1=O (stereo not given in full) | -23.9% (active) |
| CC(C)(C)NCCC(O)c1cc2c(Cl)cc(Cl)cc2c2cc(C(F)(F)F)ccc12 (stereo not given) | -85.7% (active) |
| COc1cc(OC)c2sc(-c3ccc(-n4cncc4-c4ccc(OC)c(OC)c4)cc3)nc2c1 | 31% (inactive) |
| COc1ccc(C(C)=O)cc1S(=O)(=O)Nc1c(N)nc(SC)[nH]c1=O | 97.6% (inactive) |
